{
  "source": "PubChem BioAssay AID2459",
  "about": "(The Scripps Research Institute Molecular Screening Center, 2010)",
  "note": "The list shows a part of the results. Calls of active or inactive are those of the source.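 The calls were made as follows: active = average inhibition across triplicates above the hit cutoff set in the primary screen (cut at about 32% in these data); inactive = the rest.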",
  "data": [
    {"molecular_target": "Female germline-specific tumor suppressor gld-1 (Caenorhabditis elegans) (UniProt Q17339)", "sequence (Q17339 whole entry, looked up)": "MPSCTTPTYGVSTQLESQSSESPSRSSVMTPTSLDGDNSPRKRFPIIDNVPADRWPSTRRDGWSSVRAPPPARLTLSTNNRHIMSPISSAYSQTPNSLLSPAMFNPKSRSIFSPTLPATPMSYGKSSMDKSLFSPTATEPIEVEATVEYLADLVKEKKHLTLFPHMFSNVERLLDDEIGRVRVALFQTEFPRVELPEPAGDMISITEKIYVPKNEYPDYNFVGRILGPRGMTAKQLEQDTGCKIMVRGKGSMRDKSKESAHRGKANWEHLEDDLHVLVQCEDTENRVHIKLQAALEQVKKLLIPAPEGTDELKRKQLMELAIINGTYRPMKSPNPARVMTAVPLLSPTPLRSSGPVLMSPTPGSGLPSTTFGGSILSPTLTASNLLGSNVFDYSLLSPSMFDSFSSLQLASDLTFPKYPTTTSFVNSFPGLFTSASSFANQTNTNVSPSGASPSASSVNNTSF", "assay": "GLD-1/TGE RNA binding inhibitors, retest, confirmation, biochemical, fluorescence polarization, triplicate (AID 2459);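 also: 0% = GLD-1 with RNA probe and DMSO and 100% = wells lacking GLD-1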", "conditions": "GLD-1/FL-TGE RNA fluorescence polarization, at 5.96 µM, active compounds read high", "values": [
      {"smiles": "COc1cc([C@H](Cc2ccccc2)NC(C)=O)oc(=O)c1", "inhibition": "25.8% (inactive)"},
      {"smiles": "COc1ccc(Nc2ccc([N+](=O)[O-])cn2)cn1", "inhibition": "18.7% (inactive)"},
      {"smiles": "Cc1ccc(/C=N/NC(=O)COc2ccccc2-c2ccccc2)cc1", "inhibition": "-5.49% (inactive)"},
      {"smiles": "O=C1c2ccccc2-c2ncnc3c(N4CCOCC4)cc(N4CCOCC4)c1c23", "inhibition": "-4.23% (inactive)"},
      {"smiles": "CCOc1ccc2nc(N3CCCN(C(=O)Nc4ccccc4C)CC3)c(C#N)cc2c1", "inhibition": "52.2% (active)"},
      {"smiles": "O=c1[nH]c(=O)c2nc3ccccc3nc2[nH]1", "inhibition": "101% (active)"},
      {"smiles": "CCOc1cc(C2C(C(=O)OC)=CN(C3CCCC3)C=C2C(=O)OC)cc(Br)c1O", "inhibition": "31.8% (active)"},
      {"smiles": "O=C1c2ccccc2C(=O)c2c1cccc2N1CCN(CCO)CC1", "inhibition": "16.5% (inactive)"},
      {"smiles": "Cc1ccc(C)c(S(=O)(=O)N2CCN(C(=O)Nc3ccccc3)CC2)c1", "inhibition": "2.41% (inactive)"},
      {"smiles": "C=C1CCN([C@@H](Cc2ccccc2)C(=O)N2CCOCC2)S(=O)(=O)c2ccccc21", "inhibition": "-0.33% (inactive)"},
      {"smiles": "CC1CC(C)CN(S(=O)(=O)c2cccc(C(=O)N3C(=O)c4cccc(N)c4C3=O)c2)C1", "note": "(stereo not given)", "inhibition": "1.78% (inactive)"},
      {"smiles": "COC(=O)c1sc(NC(=S)NC(=O)c2ccc(C)cc2)nc1C", "inhibition": "-1.92% (inactive)"},
      {"smiles": "COc1cc(C(=O)NCc2ccc3c(c2)cc(C)n3C)cc(OC)c1OC", "inhibition": "5.96% (inactive)"},
      {"smiles": "Oc1ccc2ccccc2c1N=Nc1nccs1", "inhibition": "8.17% (inactive)"},
      {"smiles": "COC(=O)CCCC1=CC2=CC(=O)C(C)(OC(=O)c3cccs3)C(=O)C2=CN1c1cccc(C#N)c1", "note": "(stereo not given)", "inhibition": "8.48% (inactive)"},
      {"smiles": "COCCOC(=O)c1sc(=S)n(CCOC)c1N", "inhibition": "47.7% (active)"},
      {"smiles": "Cc1ccccc1Nc1nc(N)nc(CSc2nnc3ccccn23)n1", "inhibition": "-3.26% (inactive)"},
      {"smiles": "CCCn1c(C2CCCN2c2nc(-c3ccc(C)cc3)cs2)nc2cc(Cl)c(N3CCCCC3)cc21", "note": "(stereo not given)", "inhibition": "-4.07% (inactive)"},
      {"smiles": "CN(CCOc1ccccc1)C(=O)c1cc(-c2ccco2)nc2ccccc12", "inhibition": "-3.07% (inactive)"},
      {"smiles": "CN(C)c1ccc(Nc2c3c4c(cccc4n(C)c2=O)C(=O)c2ccccc2-3)cc1", "inhibition": "63.3% (active)"},
      {"smiles": "COc1ccc(-c2nc(CS(=O)CC(=O)NCc3ccccn3)c(C)o2)cc1", "note": "(stereo not given)", "inhibition": "61.1% (active)"},
      {"smiles": "CNC(=S)NNC(=O)c1oc2nc(-c3ccccc3)cc(-c3ccco3)c2c1N", "inhibition": "-4.28% (inactive)"},
      {"smiles": "N#C/C(=C(\\O)C(F)(F)F)c1nnc2n1CCCCC2", "inhibition": "-8.93% (inactive)"},
      {"smiles": "COC(=O)c1cc(CNC(=O)CC(C)c2ccccc2)ccc1OC", "note": "(stereo not given)", "inhibition": "-6.47% (inactive)"},
      {"smiles": "O=c1[nH]cccc1-c1nc2ccccc2n1Cc1ccc(Cl)cc1", "inhibition": "-6.98% (inactive)"},
      {"smiles": "Cc1cc2ccccc2n1CCC(=O)O", "inhibition": "10.1% (inactive)"},
      {"smiles": "CC(NC(=O)CSc1nc2c(cc1C#N)CN(C)CC2)c1ccccc1", "note": "(stereo not given)", "inhibition": "-6.45% (inactive)"},
      {"smiles": "N#CC1=C(N)C(C#N)(C#N)[C@H](c2ccsc2)[C@H]2COCC=C12", "inhibition": "7.34% (inactive)"},
      {"smiles": "COc1ccc2[nH]c(C)c(CCN(Cc3cccs3)C(=S)Nc3ccccc3OC)c2c1", "inhibition": "-3.16% (inactive)"},
      {"smiles": "CCCN(CC(=O)Nc1ccccc1OC)C(=O)CCC(=O)c1ccc(F)cc1", "inhibition": "-0.97% (inactive)"}
    ]}
  ]
}
